HSF1 inh = HSF1 inhibition. AID 2098. NIH3T3-HGL HSE-luciferase, MG132-induced, luminescence 8 h; stronger effect = lower value. activity change, negative = inhibition, % at 7.5 µM (by protocol). 300,000 compounds, 0.77% hits;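 active means more than half of replicate wells show activity change below -50%, luminescence cut by over half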;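 further: luciferase reports HSF-1 transcriptional activity via heat shock element; 0% = median of DMSO wells and -100% = zero luminescence signal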
AHR activator = human AHR activation | P35869 | AHR-responsive luciferase reporter cells, luminescence | activation, % at 5 µM | 320,000 compounds, 2.5% hits; in the data active means activation above about 47%;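 further: 0% = vehicle wells and 100% = reference agonist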
HSF-1 act = increases HSF-1 driven luciferase reporter signal; NIH3T3-HGL HSF-1 luciferase reporter, MG132, 8 h; 100% = twice DMSO control signal; 300,000 compounds, 1.7% hits; activation, % at 9 µM;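 active means mean replicate activation of at least 50% with a set share of replicates each reaching 50%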;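 further: 0% = median of the neutral control wells and 100% = twice that signal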
FXN GAA850 act = frataxin GAA850 promoter activation | 360,000 compounds, 0.56% hits | activation, % at 6 µM | HEK293 lucGAA850 FXN promoter luciferase reporter, 24 h; percent of 10 µM SAHA response;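 active means activation above the average of all compounds screened plus 3 SD, cutoff fixed separately per campaign, cut at about 7.5% in these data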;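 further: 0% = DMSO wells and 100% = 10 µM SAHA wells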
DAX1 inh = inhibits human nuclear receptor DAX1 | inhibition, % at 6.75 µM | P51843 | HEK293 Gal4-DAX1 luciferase reporter, luminescence | 340,000 compounds, 0.99% hits;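 active means inhibition above the mean over all tested compounds plus 3 SD, cut at about 4.2% in these data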;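 further: 0% = DAX1-transfected cells with DMSO and 100% = empty-vector control cells with DMSO; inhibition shows as a rise in luminescence from relieved DAX1 repression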
* = called active by the depositor; ? = inconclusive; nt = no result shown. Hits are enriched below; roughly 5.4% of the tested compounds scored in any of these assays.

SMILES	HSF1 inh	AHR activator	HSF-1 act	FXN GAA850 act	DAX1 inh
CCCCC1CCC(C(=O)N(CCOC)c2c(N)n(CC(C)C)c(=O)[nH]c2=O)CC1 (stereo not given)	nt	-1.8	nt	-0.1	0.9
CCn1c(=O)c(C(=O)NC(C)C)c(O)c2ccccc21	-1.0	76.1*	-0.2	-0.4	1.3
COc1ccc(-c2nc(C#N)c(NCC3CCCO3)o2)cc1 (stereo not given)	13.2	27.8	15.9	3.2	0.4
O=C(CCS(=O)(=O)c1ccccc1)Nc1ccc(-c2nc3ccccc3s2)cc1	14.5	7.2	57.5*	0.8	-1.7
CC(C)NC(=O)C(OC(=O)c1ccccc1)C(OC(=O)c1ccccc1)C(=O)O (stereo not given)	0.9	-3.6	10.6	0.1	-0.2
COc1ccc2[nH]c(C(=O)Nc3cccc(C)n3)cc2c1	24.7	1.7	60.6*	1.0	nt
COCCCN=C1NN=C(c2cc(C)n(-c3ccccc3F)c2C)CS1	-41.7	-3.5	-47.8	-2.1	-0.2
COc1ccc(/C=C/C(=O)Nc2ccccc2C(F)(F)F)cc1	16.5	-0.7	27.4	3.2	0.7
COc1ccccc1/C=C/C=N/NC(=O)Cc1cccn1C	9.9	18.6	35.8	1.8	0.3
CCN(CC)C(=O)C1=C(C)N(Cc2ccccc2)C(=O)C(CC(=O)NCc2cccs2)C1 (stereo not given)	nt	nt	nt	0.3	-0.1
CN(C)CCCNC(=O)c1cc2c3ccccc3n(C)c2s1	-0.9	28.4	-12.4	2.4	1.6
COc1ccc(/C=N/NC(=S)N[C@H]2CC3CCC2C3)cc1 (stereo not given in full)	17.2	11.9	40.1	2.1	nt
O=[N+]([O-])c1cccc(-c2nc3ccc([N+](=O)[O-])cc3[nH]2)c1	-3.6	5.1	-9.1	-1.1	1.4
Cc1ccc(OCCCn2ccnc2)c([N+](=O)[O-])c1	6.5	37.0	6.2	-0.6	-0.6
Cc1ccc(S(=O)(=O)Nc2cccc(C(=O)NCCCn3ccnc3)c2)cc1F	-3.8	4.1	5.0	-1.2	0.7
O=C(Cc1cccs1)N1CCN(S(=O)(=O)c2cccc([N+](=O)[O-])c2)CC1	-2.8	-1.0	8.5	0.0	0.1
Cc1ccc(S(=O)(=O)N(CC2CO2)c2cc(Cl)ccc2Cl)cc1 (stereo not given)	8.5	-1.6	-3.6	-1.0	-0.9
O=C(Nc1ccc(S(=O)(=O)Nc2ncccn2)cc1)C1=NN(c2ccccc2)C(=O)CC1	-0.1	5.8	-14.2	1.8	-0.7
C[C@H](CO)N1C[C@H](C)[C@@H](CN(C)C(=O)OCc2ccccc2)OCc2cn(nn2)CCCC1=O	nt	nt	nt	-2.5	2.3
Cc1ccsc1/C=N/Nc1nc(Cl)c(Cl)cc1Cl	27.6	63.0*	37.4	5.8	2.0
NC(Cc1ccc(F)cc1)c1csc(Nc2ccc(C(F)(F)F)cn2)n1 (stereo not given)	nt	nt	nt	0.0	nt
COCCCC1CCN(C(=O)c2cc(COc3cc(C)ccc3C)on2)CC1	24.6	10.2	54.1*	3.2	0.8
Cc1ccc(C)c(NC(=O)C2CC(O)CN2C(=O)OCc2ccccc2)c1 (stereo not given)	-4.6	4.8	-22.5	0.6	0.0
CCNC(=S)N/N=C/c1cn(Cc2ccc(F)cc2)c2ccccc12	19.6	39.3	35.8	0.7	-1.3
O=[N+]([O-])c1ccc(/C=N/NC2=NS(=O)(=O)c3ccccc32)cc1	4.6	2.7	19.3	0.7	-0.4
SMILES	HSF1 inh	AHR activator	HSF-1 act	FXN GAA850 act	DAX1 inh
COc1ccc(S(=O)(=O)N2CCOCC2)cc1NC(=O)Cc1sc(C)nc1-c1ccc(F)cc1	5.5	-1.4	3.4	1.4	0.1
NC(=O)Nc1ccccc1C(=O)N1CCC(O)(c2ccc(Cl)cc2)CC1	-3.2	-1.5	4.8	0.6	5.4*
COC(=O)C1Cc2ccccc2CN1C(=O)CCl (stereo not given)	-5.0	0.8	-9.0	-3.4	-0.3
Cc1ccc(OCCCCCN2CCOCC2)c(Cl)c1	1.6	7.1	26.9	3.4	4.9*
Cc1cc(NCCCn2ccnc2)n2nc(C)c(-c3ccccc3)c2n1	1.5	112.1*	25.1	-0.5	2.4
COc1cccc(NC(=O)NC2(C(F)(F)F)Oc3ccccc3O2)c1	39.3	7.1	67.3*	3.9	0.7
Cc1cc(C)c2cc(C(=O)N(C)C3CCN(C)CC3)[nH]c2c1	19.0	8.4	55.0*	0.3	-0.1
O=C1/C(=C/c2ccc(O)c(O)c2)SC(=S)N1Nc1ccccc1	7.4	nt	27.1	7.8*	0.5
CC1=NN(C(=O)c2ccco2)C(O)(c2ccccc2)C1 (stereo not given)	10.6	0.9	42.6	5.4	6.3*
COc1ccc(CCNC(=O)CSc2ccc3ccccc3c2)cc1OC	-2.9	6.1	1.0	-0.8	0.1
O=C(O)CN1C(=O)/C(=C/C=C/c2ccccc2)SC1=S	0.9	3.4	-21.2	1.2	1.1
CN(C)c1ccc(C(=O)/C=C/c2ccco2)cc1	18.4	8.0	68.1*	6.1	-0.5
N#CCC(=O)NCCCc1ccccc1	-13.7	-1.3	-15.4	-1.5	0.5
Cn1c(=O)[nH]c(=O)c2c1nc(Br)n2C/C=N/NC(=O)c1ccccc1	10.0	3.3	42.4	3.9	4.6*
Cc1ccc(C)c(CNC(=O)Nc2ccccc2)c1	25.9	3.5	57.3*	4.6	-0.3
Cc1ccsc1/C=N/NC(=O)Cc1cccn1C	-12.4	6.2	8.1	0.7	-0.9
c1ccc(CCNc2nc3ccccc3s2)cc1	27.2	8.5	55.9*	5.8	1.6
O=C1C=C(Nc2ccccc2)C(=O)c2ccccc21	61.0	11.2	95.6*	2.9	-1.4
Cc1[nH]n(C(N)=S)c(=O)c1N=Nc1ccc2ccccc2c1	37.1	nt	?	7.2	1.0
COc1ccccc1C(=O)N/C(N)=N/c1nc2ccccc2o1	17.4	69.2*	49.5	4.0	0.4
O=C(Cc1cccc2ccccc12)Nc1ccc(Br)cc1C(=O)O	4.3	1.8	1.8	-0.5	5.6*
CCOC(=O)N1CCN(C(=O)c2cc3cc(F)ccc3[nH]2)CC1	5.5	57.9*	-10.3	0.5	0.7
COc1ccc(-c2noc(-c3ccc(Cl)cc3[N+](=O)[O-])n2)cc1OC	25.5	17.0	52.7*	2.1	2.6
Cc1ccc(NC(=O)c2cc(C)nc3ccccc23)cc1	6.7	67.5*	13.8	2.4	1.0
Cc1cc(C(=O)N/N=C/c2cccs2)n[nH]1	15.9	10.8	32.2	6.9	nt
Cn1c(CNc2ccccc2O)nc2ccccc21	39.8	76.5*	80.3*	2.7	0.1
CNCc1c(OCc2ccc(F)cc2)ccc2ccccc12	2.0	26.1	-9.5	-0.5	-0.5
CC(=O)c1ccc(NC(=O)c2cc(C)nc3ccccc23)cc1	0.9	3.5	11.4	2.0	4.4*
O=C(NCCS(=O)(=O)N1CCN(c2ccc(F)cc2)CC1)c1ccco1	0.5	0.5	-3.5	1.2	0.7

Bioassay records from PubChem.
